Experimental data published in the supplement of paper PMC10849652.
Of roughly 8,800 targets only a part is listed; those with a hit were picked by preference. About 0.5% of all pairs of compound and target were hits.

Legend:
Assay in all cases: log2 fold change, soluble protein after heating vs DMSO (PISA); higher = thermal stabilisation; K562 lysate, 10 uM; active = over 0.2 and 3.5 SD of the protein, either way, in both replicates (recomputed)
lapatinib = compound: CS(=O)(=O)CCNCc1ccc(-c2ccc3ncnc(Nc4ccc(OCc5cccc(F)c5)c(Cl)c4)c3c2)o1 [lapatinib]
Outline: (§1)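 Pellets of K562 cells were dounce-homogenised in PBS pH 7.4 with 1 mM MgCl2, and the crude extract was held at 1 mg/mL protein for a 30 min treatment with 10 μM compound. Aliquots were heated for 3 min over 48°C-58°C and pooled before NP-40 was added to 0.5% at 4°C. The supernatant from 21,000xg for 90 min was quantified by TMTpro 16plex LC-MS/MS with channel sums equalised. Values are reported from duplicates as log-two fold change in thermal stability relative to solvent controls.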

pictilisib = compound: CS(=O)(=O)N1CCN(Cc2cc3nc(-c4cccc5[nH]ncc45)nc(N4CCOCC4)c3s2)CC1 [pictilisib]
Outline: as §1

crizotinib = compound: C[C@@H](Oc1cc(-c2cnn(C3CCNCC3)c2)cnc1N)c1c(Cl)ccc(F)c1Cl [crizotinib]
Outline: as §1

[1] = compound: C[C@H](C1=CC=C(C=C1)C(=O)NC2=C3C=CNC3=NC=C2)N
Outline: as §1

duvelisib = compound: C[C@H](Nc1ncnc2nc[nH]c12)c1cc2cccc(Cl)c2c(=O)n1-c1ccccc1 [duvelisib]
Outline: as §1

gandotinib = compound: Cc1cc(Nc2cc(CN3CCOCC3)c3nc(C)c(Cc4ccc(Cl)cc4F)n3n2)n[nH]1 [gandotinib]
Outline: as §1

tozasertib = compound: Cc1cc(Nc2cc(N3CCN(C)CC3)nc(Sc3ccc(NC(=O)C4CC4)cc3)n2)n[nH]1 [tozasertib]
Outline: as §1

doramapimod = compound: Cc1ccc(-n2nc(C(C)(C)C)cc2NC(=O)Nc2ccc(OCCN3CCOCC3)c3ccccc23)cc1 [doramapimod]
Outline: as §1

bafetinib = compound: Cc1ccc(NC(=O)c2ccc(CN3CC[C@H](N(C)C)C3)c(C(F)(F)F)c2)cc1Nc1nccc(-c2cncnc2)n1 [bafetinib]
Outline: as §1

[2] = compound: Cc1cccc(CC(=O)N2CCc3c2ccc(-c2cn(C)c4ncnc(N)c24)c3F)n1
Outline: as §1

nilotinib = compound: Cc1cn(-c2cc(NC(=O)c3ccc(C)c(Nc4nccc(-c5cccnc5)n4)c3)cc(C(F)(F)F)c2)cn1 [nilotinib]
Outline: as §1

[3] = compound: Cc1nc(Nc2n[nH]c3c2CN(C(=O)N[C@H](CN(C)C)c2ccccc2)C3(C)C)c2sccc2n1
Outline: as §1

dasatinib = compound: Cc1nc(Nc2ncc(C(=O)Nc3c(C)cccc3Cl)s2)cc(N2CCN(CCO)CC2)n1 [dasatinib]
Outline: as §1

[4] = compound: Cc1ncc(-c2ccnc(Nc3ccc(S(C)(=O)=O)cc3)n2)n1C(C)C
Outline: as §1

[5] = compound: Cn1cc(-c2ccc3c(c2)CCN3C(=O)Cc2cccc(C(F)(F)F)c2)c2c(N)ncnc21
Outline: as §1

quisinostat = compound: Cn1cc(CNCC2CCN(c3ncc(C(=O)NO)cn3)CC2)c2ccccc21 [quisinostat]
Outline: as §1

tipifarnib = compound: Cn1cncc1[C@@](N)(c1ccc(Cl)cc1)c1ccc2c(c1)c(-c1cccc(Cl)c1)cc(=O)n2C [tipifarnib]
Outline: as §1

[6] = compound: NC(=O)Nc1cc(-c2cccc(F)c2)sc1C(=O)N[C@H]1CCCNC1
Outline: as §1

[7] = compound: NC(=O)c1cnc(N[C@@H]2CCCC[C@@H]2N)nc1Nc1cccc(-n2nccn2)c1
Outline: as §1

[8] = compound: NC1(c2ccc(-c3nc4ccn5c(=O)[nH]nc5c4cc3-c3ccccc3)cc2)CCC1
Outline: as §1

Measured: log2 fold change

TMPO (UniProt P42167)
Chain of UniProt P42167 (P42167 whole entry, looked up): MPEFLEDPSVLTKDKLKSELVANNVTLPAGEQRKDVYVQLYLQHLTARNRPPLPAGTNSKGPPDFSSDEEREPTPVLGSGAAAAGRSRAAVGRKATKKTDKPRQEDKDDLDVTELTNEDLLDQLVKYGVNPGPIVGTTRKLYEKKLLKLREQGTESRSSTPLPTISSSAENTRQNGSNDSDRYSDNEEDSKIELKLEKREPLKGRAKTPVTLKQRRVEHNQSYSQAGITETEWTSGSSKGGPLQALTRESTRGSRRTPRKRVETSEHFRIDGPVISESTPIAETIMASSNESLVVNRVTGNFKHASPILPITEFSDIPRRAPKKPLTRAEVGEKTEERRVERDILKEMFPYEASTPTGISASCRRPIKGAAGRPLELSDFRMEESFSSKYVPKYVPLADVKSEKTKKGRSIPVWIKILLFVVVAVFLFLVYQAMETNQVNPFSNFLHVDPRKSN
inactive: lapatinib 0.053 | pictilisib 0.029 | crizotinib 0.059 | [1] 0.047 | duvelisib -0.039 | gandotinib -0.033 | tozasertib 0.035 | doramapimod -0.037 | bafetinib 0.005 | [2] -0.04 | nilotinib -0.033 | [3] -0.003 | dasatinib 0.008 | [4] -0.042 | [5] -0.016 | quisinostat 0.061 | tipifarnib -0.034 | [6] 0.009 | [7] -0.011 | [8] 0.007

TPP2 (UniProt P29144)
Chain of UniProt P29144 (P29144 whole entry, looked up): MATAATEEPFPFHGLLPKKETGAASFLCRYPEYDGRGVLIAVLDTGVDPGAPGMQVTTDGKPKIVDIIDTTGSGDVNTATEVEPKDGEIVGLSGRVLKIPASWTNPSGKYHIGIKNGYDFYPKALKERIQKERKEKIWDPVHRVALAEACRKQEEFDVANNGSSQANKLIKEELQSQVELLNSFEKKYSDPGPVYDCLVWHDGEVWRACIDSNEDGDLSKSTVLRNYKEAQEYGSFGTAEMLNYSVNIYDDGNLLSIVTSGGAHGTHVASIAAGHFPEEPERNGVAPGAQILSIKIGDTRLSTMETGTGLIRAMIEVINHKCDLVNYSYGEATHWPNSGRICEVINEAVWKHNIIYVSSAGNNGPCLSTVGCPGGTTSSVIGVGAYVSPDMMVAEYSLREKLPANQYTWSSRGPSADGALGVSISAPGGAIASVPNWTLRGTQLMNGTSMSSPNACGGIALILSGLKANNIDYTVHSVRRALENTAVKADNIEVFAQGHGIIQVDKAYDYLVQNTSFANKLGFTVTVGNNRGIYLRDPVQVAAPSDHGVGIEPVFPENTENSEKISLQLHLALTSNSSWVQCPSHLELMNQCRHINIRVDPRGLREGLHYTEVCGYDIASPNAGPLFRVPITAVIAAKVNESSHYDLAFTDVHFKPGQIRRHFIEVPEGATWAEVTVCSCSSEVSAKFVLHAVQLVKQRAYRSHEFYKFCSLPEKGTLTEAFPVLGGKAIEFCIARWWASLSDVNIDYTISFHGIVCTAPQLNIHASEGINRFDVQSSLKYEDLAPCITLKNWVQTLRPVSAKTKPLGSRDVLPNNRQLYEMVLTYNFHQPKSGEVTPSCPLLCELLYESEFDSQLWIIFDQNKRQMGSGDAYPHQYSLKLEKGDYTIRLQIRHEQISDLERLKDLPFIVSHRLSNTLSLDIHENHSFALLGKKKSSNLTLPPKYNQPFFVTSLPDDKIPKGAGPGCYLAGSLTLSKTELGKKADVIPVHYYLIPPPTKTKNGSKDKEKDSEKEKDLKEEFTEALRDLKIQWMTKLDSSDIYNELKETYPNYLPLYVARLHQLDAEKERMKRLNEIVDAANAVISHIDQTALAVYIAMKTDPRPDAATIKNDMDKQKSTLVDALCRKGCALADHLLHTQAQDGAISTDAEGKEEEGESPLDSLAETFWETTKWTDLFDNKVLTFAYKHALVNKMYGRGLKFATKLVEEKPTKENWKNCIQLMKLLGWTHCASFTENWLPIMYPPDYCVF
inactive: lapatinib -0.007 | pictilisib 0.014 | crizotinib -0.009 | [1] 0.035 | duvelisib 0.011 | gandotinib -0.011 | tozasertib -0.009 | doramapimod 0.007 | bafetinib -0.008 | [2] -0.011 | nilotinib 0.013 | [3] -0.005 | dasatinib -0.005 | [4] -0.02 | [5] 0.019 | quisinostat 0.01 | tipifarnib 0.006 | [6] 0.013 | [7] 0 | [8] 0.003

TRA2A (UniProt Q13595)
Chain of UniProt Q13595 (Q13595 whole entry, looked up): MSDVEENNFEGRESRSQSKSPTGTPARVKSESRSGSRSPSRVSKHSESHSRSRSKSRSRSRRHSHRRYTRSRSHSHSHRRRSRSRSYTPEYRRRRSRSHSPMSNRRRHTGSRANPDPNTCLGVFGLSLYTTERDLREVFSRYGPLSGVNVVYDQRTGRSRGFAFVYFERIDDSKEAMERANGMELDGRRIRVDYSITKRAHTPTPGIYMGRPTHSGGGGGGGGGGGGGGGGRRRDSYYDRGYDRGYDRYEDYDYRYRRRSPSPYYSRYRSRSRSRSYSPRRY
inactive: lapatinib -0.012 | pictilisib 0.032 | crizotinib -0.184 | [1] -0.048 | duvelisib -0.048 | gandotinib -0.011 | tozasertib 0.015 | doramapimod 0.086 | bafetinib 0.042 | [2] 0.053 | nilotinib 0.098 | [3] -0.041 | dasatinib -0.08 | [4] -0.124 | [5] 0.077 | quisinostat -0.213 | tipifarnib -0.114 | [6] -0.206 | [7] 0 | [8] -0.062

TFIP11 (UniProt Q9UBB9)
Chain of UniProt Q9UBB9 (Q9UBB9 whole entry, looked up): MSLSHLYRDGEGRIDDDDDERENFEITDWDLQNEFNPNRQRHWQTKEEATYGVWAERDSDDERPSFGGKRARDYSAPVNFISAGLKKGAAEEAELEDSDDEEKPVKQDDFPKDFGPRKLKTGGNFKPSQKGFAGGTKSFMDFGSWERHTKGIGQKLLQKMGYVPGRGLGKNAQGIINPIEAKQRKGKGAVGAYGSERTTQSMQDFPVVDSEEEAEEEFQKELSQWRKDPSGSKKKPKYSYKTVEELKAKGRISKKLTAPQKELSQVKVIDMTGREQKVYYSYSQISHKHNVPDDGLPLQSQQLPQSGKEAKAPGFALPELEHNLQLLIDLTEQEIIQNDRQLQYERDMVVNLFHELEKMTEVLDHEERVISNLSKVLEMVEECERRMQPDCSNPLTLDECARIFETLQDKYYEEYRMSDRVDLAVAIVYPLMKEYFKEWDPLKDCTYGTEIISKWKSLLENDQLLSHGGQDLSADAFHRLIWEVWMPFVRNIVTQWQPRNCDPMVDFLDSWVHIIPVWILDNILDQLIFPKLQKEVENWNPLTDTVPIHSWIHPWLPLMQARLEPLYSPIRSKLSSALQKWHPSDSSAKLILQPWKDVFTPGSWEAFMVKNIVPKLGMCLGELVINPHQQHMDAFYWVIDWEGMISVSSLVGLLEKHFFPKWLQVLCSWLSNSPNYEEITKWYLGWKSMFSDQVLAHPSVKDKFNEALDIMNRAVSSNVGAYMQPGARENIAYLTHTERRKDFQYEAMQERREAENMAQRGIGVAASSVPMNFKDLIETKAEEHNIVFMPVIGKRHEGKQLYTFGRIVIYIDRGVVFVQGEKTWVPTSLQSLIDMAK
inactive: lapatinib -0.032 | pictilisib 0.061 | crizotinib -0.085 | [1] -0.031 | duvelisib -0.053 | gandotinib -0.097 | tozasertib 0.051 | doramapimod 0.043 | bafetinib -0.114 | [2] 0.06 | nilotinib 0.004 | [3] 0.003 | dasatinib -0.059 | [4] 0.035 | [5] 0.01 | quisinostat -0.067 | tipifarnib -0.005 | [6] 0.048 | [7] 0 | [8] -0.004

UBAP2L isoform 5 (UniProt Q14157)
inactive: lapatinib -0.022 | pictilisib -0.116 | crizotinib 0.099 | [1] -0.002 | duvelisib -0.047 | gandotinib 0.034 | tozasertib -0.049 | doramapimod -0.121 | bafetinib -0.015 | [2] -0.026 | nilotinib -0.141 | [3] 0.015 | dasatinib -0.035 | [4] 0.055 | [5] -0.058 | quisinostat 0.024 | tipifarnib -0.106 | [6] 0.048 | [7] 0.01 | [8] 0.02

TPM1 (UniProt H7BYY1)
inactive: lapatinib 0.028 | pictilisib 0.042 | crizotinib 0.096 | [1] 0.063 | duvelisib -0.004 | gandotinib -0.118 | tozasertib 0.012 | doramapimod -0.025 | bafetinib 0.026 | [2] -0.158 | nilotinib 0.014 | [3] -0.111 | dasatinib -0.023 | [4] 0.028 | [5] 0.02 | quisinostat 0.101 | tipifarnib 0.059 | [6] -0.017 | [7] 0.013 | [8] 0.033

UBE3C (UniProt Q15386)
Chain of UniProt Q15386 (Q15386 whole entry, looked up): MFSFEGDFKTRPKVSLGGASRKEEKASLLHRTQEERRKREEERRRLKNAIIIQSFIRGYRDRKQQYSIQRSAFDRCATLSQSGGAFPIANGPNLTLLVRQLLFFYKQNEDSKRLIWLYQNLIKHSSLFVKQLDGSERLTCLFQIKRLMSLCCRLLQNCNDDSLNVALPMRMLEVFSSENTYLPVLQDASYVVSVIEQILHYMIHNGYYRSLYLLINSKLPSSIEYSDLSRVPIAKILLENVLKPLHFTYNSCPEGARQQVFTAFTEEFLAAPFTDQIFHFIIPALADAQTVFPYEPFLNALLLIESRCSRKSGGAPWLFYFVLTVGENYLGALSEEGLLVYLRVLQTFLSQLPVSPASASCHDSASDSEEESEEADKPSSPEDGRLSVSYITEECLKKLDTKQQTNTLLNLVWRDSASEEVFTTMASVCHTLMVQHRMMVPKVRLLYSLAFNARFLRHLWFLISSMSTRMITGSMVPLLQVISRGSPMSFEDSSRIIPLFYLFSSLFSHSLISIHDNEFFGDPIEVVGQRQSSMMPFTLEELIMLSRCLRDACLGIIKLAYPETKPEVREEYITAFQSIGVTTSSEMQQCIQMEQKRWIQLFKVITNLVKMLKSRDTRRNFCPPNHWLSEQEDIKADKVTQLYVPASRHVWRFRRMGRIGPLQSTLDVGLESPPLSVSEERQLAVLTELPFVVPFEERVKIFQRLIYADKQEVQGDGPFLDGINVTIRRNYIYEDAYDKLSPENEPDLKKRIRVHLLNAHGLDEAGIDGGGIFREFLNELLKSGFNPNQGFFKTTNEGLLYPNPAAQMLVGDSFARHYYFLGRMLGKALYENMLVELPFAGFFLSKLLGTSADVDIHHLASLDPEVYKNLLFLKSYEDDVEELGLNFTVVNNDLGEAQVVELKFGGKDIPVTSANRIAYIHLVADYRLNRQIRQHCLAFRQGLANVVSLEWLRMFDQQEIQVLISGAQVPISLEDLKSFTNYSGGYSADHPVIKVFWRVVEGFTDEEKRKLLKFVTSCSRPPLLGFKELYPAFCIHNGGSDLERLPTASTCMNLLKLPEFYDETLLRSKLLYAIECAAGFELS
inactive: lapatinib -0.004 | pictilisib -0.029 | crizotinib -0.055 | [1] -0.039 | duvelisib 0.007 | gandotinib -0.075 | tozasertib 0 | doramapimod 0.038 | bafetinib -0.036 | [2] 0.021 | nilotinib -0.006 | [3] 0.025 | dasatinib -0.047 | [4] -0.017 | [5] 0.049 | quisinostat 0.013 | tipifarnib 0.01 | [6] 0.061 | [7] 0.027 | [8] -0.053

TRIM56 (UniProt Q9BRZ2)
Chain of UniProt Q9BRZ2 (Q9BRZ2 whole entry, looked up): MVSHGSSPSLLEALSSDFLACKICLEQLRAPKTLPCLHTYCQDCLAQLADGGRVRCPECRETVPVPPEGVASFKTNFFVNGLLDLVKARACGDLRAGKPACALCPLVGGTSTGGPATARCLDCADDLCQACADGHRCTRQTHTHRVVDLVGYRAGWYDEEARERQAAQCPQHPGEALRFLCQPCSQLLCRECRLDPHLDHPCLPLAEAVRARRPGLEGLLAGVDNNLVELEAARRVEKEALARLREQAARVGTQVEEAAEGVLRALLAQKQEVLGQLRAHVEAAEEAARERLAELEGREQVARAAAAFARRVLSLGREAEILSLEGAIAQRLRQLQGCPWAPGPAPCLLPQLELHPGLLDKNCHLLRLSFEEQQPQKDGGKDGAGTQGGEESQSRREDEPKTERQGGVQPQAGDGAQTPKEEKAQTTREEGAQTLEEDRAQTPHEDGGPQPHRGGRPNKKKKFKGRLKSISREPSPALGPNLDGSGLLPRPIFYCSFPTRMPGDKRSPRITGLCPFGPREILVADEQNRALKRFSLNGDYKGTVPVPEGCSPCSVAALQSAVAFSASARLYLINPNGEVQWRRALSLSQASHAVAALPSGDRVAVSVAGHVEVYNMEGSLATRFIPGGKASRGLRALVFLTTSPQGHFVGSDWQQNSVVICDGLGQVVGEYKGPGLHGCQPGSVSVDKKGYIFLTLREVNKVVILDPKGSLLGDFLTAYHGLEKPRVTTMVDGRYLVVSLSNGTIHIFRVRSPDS
inactive: lapatinib 0.001 | pictilisib -0.002 | crizotinib -0.002 | [1] 0.085 | duvelisib 0.003 | gandotinib -0.071 | tozasertib 0 | doramapimod 0.023 | bafetinib -0.132 | [2] 0.085 | nilotinib 0.033 | [3] 0.031 | dasatinib -0.073 | [4] -0.006 | [5] 0.017 | quisinostat -0.043 | tipifarnib -0.048 | [6] 0.005 | [7] -0.01 | [8] 0.007
